# Assay results reported in PubChem BioAssay (EPA / NIEHS).
# Inconclusive results are not listed. Active and inactive are the calls of the source. How the source made its calls, unless noted: active means hit-call score of the fitted dose curve at least 0.9, where 1 is the maximum; inactive means score below 0.9.
# How the values were obtained:
# [1] = read-out: Cytochrome P450 (CYP24A1_1), CYP24A1 (gene 1591); assay: LTEA_HepaRG_CYP24A1_1: Life Technologies and Expression Analysis (LTEA) Assay for Cytochrome P450 (CYP24A1_1) using HepaRG (AID 2283671); conditions: mRNA level, 48 h; actives raise or lower the signal
# In short: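 Readout is CYP24A1 transcript level by qRT-PCR, normalized to three housekeeping genes, with gain or loss of signal fitted against 0.5% DMSO. Human HepaRG cells received compound for 48 h at up to 100 uM.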
# [2] = CCTE_Padilla_ZF_144hpf_TERATOSCORE: (Legacy) CCTE's 144 Hour Post-fertilization zebrafish Assay Teratoscore, Padilla Lab (AID 2283679);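 on AC50: zebrafish embryos with chorions exposed by immersion from 6-8 hpf to 5 dpf with daily renewal; teratogenicity score from eye scoring of death hatching and malformations at 144 hpf; higher score means more developmental defects relative to DMSO baseline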
# In short: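 Larvae scored by eye at 144 hpf for death, hatching and malformations after a day in clean Hanks'. Before that, daily-renewed exposure at 80 uM (0.4% DMSO, 26C) from roughly 6-8 hpf through 5 dpf, 4 embryos per chemical.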
# [3] = STM_H9_OrnithineISnorm_perc: Stemina devTOX quickPredict H9 human embryonic stem cell (hESC)-based Assay for Ornithine (ORN) Metabolite Biomarker, Normalized (AID 2283712);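 further: ornithine released into spent medium during last day measured by mass spectrometry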
# In short: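 UPLC-HRMS readout: endogenous ornithine EIC area / 13C-ORN internal standard, then % of 0.1% DMSO median. H9 hESCs (pluripotent), 72h exposure, re-dosed with fresh media q24h; last 24-h spent media, deproteinized in 40% acetonitrile.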
# [4] = STM_H9_CystineISnorm_perc: Stemina devTOX quickPredict H9 human embryonic stem cell (hESC)-based Assay for Cystine (CYSS) Metabolite Biomarker, Normalized (AID 2283713)
# In short: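 UPLC-HRMS read-out: endogenous cystine peak area in spent medium, normalized to isotope-labeled internal standard and to median of 0.1% DMSO controls. Pluripotent H9 cells, 72h exposure, daily medium/compound replenishment; medium from last 24h sampled.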
# [5] = STM_H9_OrnCyssISnorm_ratio: Stemina devTOX quickPredict H9 human embryonic stem cell (hESC)-based Assay for Ornithine (ORN):Cystine (CYSS) Ratio (AID 2283714; active means hit-call score of the fitted dose curve at least 0.9, where 1 is the maximum)
# In short: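 UPLC-HRMS of spent media: ORN/CYSS ratio of internal-standard-normalized percentages, DMSO (0.1%) baseline. Pluripotent H9 hESCs, 72h exposure, daily re-dosing with fresh media; last 24h media collected.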
# [6] = tested on: Thyroperoxidase (TPO), gene 445522; assay: CCTE_Simmons_GUA_TPO: CCTE's Guaiacol Assay for Thyroperoxidase (TPO) Inhibition, Simmons Lab (AID 2283750; active means hit-call score of the fitted dose curve at least 0.9, where 1 is the maximum)
# In short: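 Porcine thyroid microsomes (25 ug) in 200mM potassium phosphate, preincubated 30 s at 37C with compound (8 concentrations, 5 nM–87.5 uM) and 35mM guaiacol; 1mM H2O2 starts reaction. Absorbance change at 450nm over first 80 s; loss of signal versus DMSO, three replicates.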
# [7] = ArunA_CellTiter_hNC: Viability Assessment in the ArunA Biomedical's Oris Neural Crest (hNC) Cell Migration Assay (AID 2283752; active means hit-call score of the fitted dose curve at least 0.9, where 1 is the maximum)
# In short: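 hNC cells (H9 ESC-derived), 60,000/well, Matrigel, LIF + bFGF medium; 16 h 37C attachment; 72 h compound in test medium; CellTiter Aqueous One read-out; loss-of-signal vs DMSO baseline.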
smiles,measurement,setting,value
CC(C)(C)OOC(C)(C)C,outcome,[1],inactive
Nc1ccc2ccccc2c1,AC50,[2],42.1 µM (active)
same,outcome,[3],inactive
same,outcome,[4],inactive
same,outcome,[5],inactive
Cc1cccc(N)c1,outcome,[2],inactive
same,AC50,[6],8.25 µM (active)
CCCCC(CC)COP(=O)(Oc1ccccc1)Oc1ccccc1 (stereo unspecified),outcome,[3],inactive
same,outcome,[4],inactive
same,outcome,[5],inactive
same,outcome,[7],inactive
